In the supplement of paper PMC6411743 one finds NP40-soluble protein abundance data, which are given here for 1 molecule.

Common to all, as to experiment: NP40-soluble protein abundance relative to vehicle (solubility fold change) (ratio); higher = more soluble protein in presence of AMP-PNP
In one experiment the target is T1, A0A0A0MSG2|J3KNW4|Q14192 (UniProt Q14192).
T1 sequence (whole entry): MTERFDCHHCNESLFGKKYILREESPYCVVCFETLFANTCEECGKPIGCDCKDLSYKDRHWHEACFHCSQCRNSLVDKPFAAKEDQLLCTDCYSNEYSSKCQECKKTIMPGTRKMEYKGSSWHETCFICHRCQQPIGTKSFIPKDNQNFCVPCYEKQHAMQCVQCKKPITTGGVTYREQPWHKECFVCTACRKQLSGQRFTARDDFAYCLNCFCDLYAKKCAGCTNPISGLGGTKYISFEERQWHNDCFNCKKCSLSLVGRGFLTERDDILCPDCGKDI
In short, it runs like this:
(§1)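 Eight concentrations, 0.1 to 10 mM, were tested on Jurkat crude lysate for 10 min at room temperature and then 3 min at 37 °C, in three independent experiments. The lysate was solubilised with 0.8% NP40 and benzonase, ultracentrifuged, and the supernatant TMT-labelled for LC-MS/MS. Each value is the fold change against the detergent-processed vehicle in its own replicate, from vsn-normalised intensities.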

The target in a further experiment is T2, A0A0U1RRH6|O94880 (UniProt O94880).
T2 sequence (whole entry): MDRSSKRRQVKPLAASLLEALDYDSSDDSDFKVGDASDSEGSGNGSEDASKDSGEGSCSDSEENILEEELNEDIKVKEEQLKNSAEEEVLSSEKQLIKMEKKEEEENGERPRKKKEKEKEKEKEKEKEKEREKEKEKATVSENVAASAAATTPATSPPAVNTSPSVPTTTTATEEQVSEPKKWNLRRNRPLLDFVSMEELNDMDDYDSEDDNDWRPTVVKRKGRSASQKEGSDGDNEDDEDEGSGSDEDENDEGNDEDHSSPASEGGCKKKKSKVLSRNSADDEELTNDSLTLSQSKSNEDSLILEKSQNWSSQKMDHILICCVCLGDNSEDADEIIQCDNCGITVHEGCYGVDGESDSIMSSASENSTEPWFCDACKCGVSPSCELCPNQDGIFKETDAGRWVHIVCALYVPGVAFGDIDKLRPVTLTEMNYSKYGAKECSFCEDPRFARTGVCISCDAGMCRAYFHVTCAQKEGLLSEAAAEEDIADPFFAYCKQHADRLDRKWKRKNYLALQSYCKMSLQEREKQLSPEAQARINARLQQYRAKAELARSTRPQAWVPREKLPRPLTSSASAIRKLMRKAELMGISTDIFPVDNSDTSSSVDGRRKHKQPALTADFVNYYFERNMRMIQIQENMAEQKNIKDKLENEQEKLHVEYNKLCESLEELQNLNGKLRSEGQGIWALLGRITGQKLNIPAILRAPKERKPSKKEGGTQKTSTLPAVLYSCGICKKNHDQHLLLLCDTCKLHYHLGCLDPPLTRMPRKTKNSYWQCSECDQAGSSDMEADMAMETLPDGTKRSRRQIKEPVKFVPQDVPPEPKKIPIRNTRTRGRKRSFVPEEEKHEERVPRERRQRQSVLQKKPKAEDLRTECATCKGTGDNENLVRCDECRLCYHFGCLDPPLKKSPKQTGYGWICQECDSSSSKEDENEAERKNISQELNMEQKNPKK
In short, it runs like this:
as §1

In a further experiment the target is T3, ACOX3 (UniProt O15254).
T3 sequence (whole entry): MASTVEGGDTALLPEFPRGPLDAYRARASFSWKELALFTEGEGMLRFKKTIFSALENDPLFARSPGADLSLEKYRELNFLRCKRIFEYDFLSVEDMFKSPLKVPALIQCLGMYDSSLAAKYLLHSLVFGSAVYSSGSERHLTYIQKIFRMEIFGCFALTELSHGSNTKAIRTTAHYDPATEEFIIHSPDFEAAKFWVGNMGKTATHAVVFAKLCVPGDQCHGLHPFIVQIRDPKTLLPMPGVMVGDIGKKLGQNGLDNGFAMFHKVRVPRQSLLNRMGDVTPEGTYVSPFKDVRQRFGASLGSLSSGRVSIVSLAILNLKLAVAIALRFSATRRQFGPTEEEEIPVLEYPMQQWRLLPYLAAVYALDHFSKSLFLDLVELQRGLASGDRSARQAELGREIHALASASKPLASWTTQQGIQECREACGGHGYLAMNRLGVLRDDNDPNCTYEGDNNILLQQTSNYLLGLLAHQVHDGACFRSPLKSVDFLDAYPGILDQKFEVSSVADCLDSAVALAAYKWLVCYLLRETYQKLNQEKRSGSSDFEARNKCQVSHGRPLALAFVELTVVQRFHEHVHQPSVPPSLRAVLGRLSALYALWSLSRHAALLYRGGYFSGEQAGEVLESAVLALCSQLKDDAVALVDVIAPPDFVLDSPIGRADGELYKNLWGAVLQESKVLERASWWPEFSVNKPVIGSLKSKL
The essentials: as §1

Another experiment deals with T4, C9JI46|Q8N3X6|Q8N3X6-3 (UniProt Q8N3X6).
T4 sequence (whole entry): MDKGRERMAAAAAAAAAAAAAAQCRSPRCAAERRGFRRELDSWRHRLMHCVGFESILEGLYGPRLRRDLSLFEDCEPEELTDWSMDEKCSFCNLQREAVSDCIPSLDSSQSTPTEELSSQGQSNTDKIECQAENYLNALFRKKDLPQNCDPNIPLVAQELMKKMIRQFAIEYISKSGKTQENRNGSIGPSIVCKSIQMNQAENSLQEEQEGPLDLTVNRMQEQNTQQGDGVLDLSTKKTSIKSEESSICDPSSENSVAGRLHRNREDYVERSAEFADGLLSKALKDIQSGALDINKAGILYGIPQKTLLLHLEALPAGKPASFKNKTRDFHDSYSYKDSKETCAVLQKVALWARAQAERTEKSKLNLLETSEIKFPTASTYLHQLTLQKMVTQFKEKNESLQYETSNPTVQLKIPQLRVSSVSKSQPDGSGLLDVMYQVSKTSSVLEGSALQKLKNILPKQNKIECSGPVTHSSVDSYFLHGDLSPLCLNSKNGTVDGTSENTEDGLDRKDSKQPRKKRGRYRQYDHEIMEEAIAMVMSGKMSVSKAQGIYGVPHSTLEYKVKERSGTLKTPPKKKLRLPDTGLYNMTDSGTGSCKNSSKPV
The essentials:
as §1

± gives the standard deviation of the averaged measurements. Targets with the largest changes are over-represented here; the source holds about 6,200 in all.

Turning to `Nc1ncnc2c1ncn2[C@@H]1O[C@H](COP(=O)(O)OP(=O)(O)NP(=O)(O)O)[C@@H](O)[C@H]1O` [adenylyl imidodiphosphate], the NP40-soluble protein abundance with A0A0A0MSG2|J3KNW4|Q14192 (concentration: 1mM) is 0.991 ± 0.05; with A0A0A0MSG2|J3KNW4|Q14192 (concentration: 2mM) it was 0.988 ± 0.09; with A0A0A0MSG2|J3KNW4|Q14192 (concentration: 4mM), 1.02 ± 0.048; with A0A0A0MSG2|J3KNW4|Q14192 (concentration: 6mM), 0.966 ± 0.036; with A0A0A0MSG2|J3KNW4|Q14192 (concentration: 8mM), 0.979 ± 0.083; with A0A0A0MSG2|J3KNW4|Q14192 (concentration: 10mM) it was 0.947 ± 0.035. The NP40-soluble protein abundance in the experiment with A0A0U1RRH6|O94880 (concentration: 1mM) turned out to be 1.02 ± 0.036; with A0A0U1RRH6|O94880 (concentration: 2mM) it was 1.07 ± 0.03; with A0A0U1RRH6|O94880 (concentration: 4mM), 1.14 ± 0.025; with A0A0U1RRH6|O94880 (concentration: 6mM) it was 1.21 ± 0.017; in the experiment with A0A0U1RRH6|O94880 (concentration: 8mM), 1.27 ± 0.035; in the experiment with A0A0U1RRH6|O94880 (concentration: 10mM), 1.36 ± 0.092. For the same molecule, the NP40-soluble protein abundance was determined as 0.977 ± 0.053 with ACOX3 (concentration: 1mM); 0.928 ± 0.076 with ACOX3 (concentration: 2mM); 0.967 ± 0.031 with ACOX3 (concentration: 4mM); 0.957 ± 0.057 with ACOX3 (concentration: 6mM); 0.972 ± 0.07 with ACOX3 (concentration: 8mM); 0.918 ± 0.089 with ACOX3 (concentration: 10mM). Moreover, the NP40-soluble protein abundance in the experiment with C9JI46|Q8N3X6|Q8N3X6-3 (concentration: 1mM) is 0.985 ± 0.021; with C9JI46|Q8N3X6|Q8N3X6-3 (concentration: 2mM), 1.024 ± 0.0091; in the experiment with C9JI46|Q8N3X6|Q8N3X6-3 (concentration: 4mM) it was 1.01 ± 0.058; with C9JI46|Q8N3X6|Q8N3X6-3 (concentration: 6mM) it was 0.992 ± 0.017; with C9JI46|Q8N3X6|Q8N3X6-3 (concentration: 8mM), 0.952 ± 0.014; with C9JI46|Q8N3X6|Q8N3X6-3 (concentration: 10mM), 1 ± 0.039.
